Mtb FBA inh = Mtb FBA enzyme inhibitors, primary screen, biochemical, fluorescence, strain H37Rv; Fructose-bisphosphate aldolase (Mycobacterium tuberculosis (strain ATCC 25618 / H37Rv)), …; purified M. tuberculosis FBA, fluorescence read-out; inhibition, % at 1 µM; 360,000 tested, 2.3% active; AID 588726, 2011; in the data active means inhibition above about 27%
UGM FP inh = M. tuberculosis UGM enzyme inhibitors, primary screen, biochemical, fluorescence polarization, single point; purified UGM, fluorescence polarization probe displacement; 320,000 tested, 0.06% active; AID 504406, 2011; inhibition, % at 10 µM; in the data active means inhibition above about 10%, passing the limit was not always enough
Rv3671c inh = Rv3671c serine protease inhibitors, primary screen, biochemical, fluorescence polarization, M. tuberculosis H37Rv | P9WHR9 | inhibition, % at 5.96 µM | 320,000 tested, 0.048% active; in the data active means inhibition above about 38%;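 further: extracellular domain of Rv3671c used as enzyme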
RecA intein inh = Mtb RecA intein splicing inhibitors, primary screen, biochemical, fluorescence, HTS | Protein RecA (Mycobacterium tuberculosis (strain ATCC 25618 / H37Rv)), P9WHJ3 | cell-free RecA intein splicing | inhibition, % (no concentration beside the values) | 290,000 tested, 0.75% active | AID 2221, 2009; in the data active means inhibition above about 30%
Target sequence (P9WHJ3 whole entry, looked up): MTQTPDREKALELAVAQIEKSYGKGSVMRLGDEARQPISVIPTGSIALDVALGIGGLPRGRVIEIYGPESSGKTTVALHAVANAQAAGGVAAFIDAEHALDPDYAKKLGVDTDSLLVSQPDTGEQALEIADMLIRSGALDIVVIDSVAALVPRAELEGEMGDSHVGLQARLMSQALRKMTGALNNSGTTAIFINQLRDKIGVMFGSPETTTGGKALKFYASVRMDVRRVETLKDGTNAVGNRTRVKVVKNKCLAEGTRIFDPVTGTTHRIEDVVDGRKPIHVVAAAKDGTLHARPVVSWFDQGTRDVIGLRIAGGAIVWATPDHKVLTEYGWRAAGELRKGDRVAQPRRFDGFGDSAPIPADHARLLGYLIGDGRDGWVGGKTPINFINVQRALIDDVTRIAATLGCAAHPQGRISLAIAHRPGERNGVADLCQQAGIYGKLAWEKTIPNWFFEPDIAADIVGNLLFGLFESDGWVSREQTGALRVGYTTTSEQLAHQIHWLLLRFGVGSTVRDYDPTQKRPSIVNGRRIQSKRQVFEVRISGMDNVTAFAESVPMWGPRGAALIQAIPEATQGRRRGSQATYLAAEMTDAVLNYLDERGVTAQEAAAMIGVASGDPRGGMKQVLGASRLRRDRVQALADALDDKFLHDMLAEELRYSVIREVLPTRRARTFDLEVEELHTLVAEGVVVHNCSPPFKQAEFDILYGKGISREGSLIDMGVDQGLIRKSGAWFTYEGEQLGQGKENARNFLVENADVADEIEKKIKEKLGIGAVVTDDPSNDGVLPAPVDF
GDH-TPI inh = GDH-TPI coupling enzyme inhibitors, primary screen, artefact control for M. tuberculosis FBA inhibitor project, biochemical, absorbance, full deck. GDH-TPI coupled enzyme counterscreen, NADH absorbance. inhibition, % at 4.8 µM. 360,000 tested, 1.2% active; in the data active means inhibition above about 30%
BH1578 lux ind = inducers of Vibrio cholerae quorum light production without autoinducers, primary screen, BH1578 luxS cqsA deficient, single point | V. cholerae BH1578 lux reporter, luminescence, 6 h | activation, % at 18.7 µM | 350,000 tested, 0.16% active | AID 588436, 2011; in the data active means activation mostly above about 9.7%, no sharp cut-off
A number is an active result; i = inactive; nt = no result shown; + = active, no number. Sampled rows, rich in hits. Any-hit rate of the full collection: about 4.1%.

SMILES | Mtb FBA inh | UGM FP inh | Rv3671c inh | RecA intein inh | GDH-TPI inh | BH1578 lux ind
CC1(C(=O)Nc2ccc3c(c2)OCO3)Cc2c(-c3ccc4c(c3)OCO4)ccnc2O1 (centres undefined) | i | nt | nt | nt | i | i
O=C(N/N=C/c1ccc([N+](=O)[O-])o1)C(=O)Nc1ccc(C(=O)O)cc1 | i | i | i | i | i | i
N#C/C(=C\c1cccs1)C(=O)NCc1cccnc1 | i | i | i | i | 36 | i
COc1ccc(OC)c(C(C(=O)NC2CCCCC2)N(C(=O)c2ccccn2)c2cccnc2)c1 (centres undefined) | i | i | i | i | i | i
Cc1ccc(/C=C(\C#N)C(=O)NC(C)C)o1 | i | i | i | i | 64.6 | i
CN(C)c1ccc(-[n+]2c(-c3ccccc3)cc(-c3ccccc3)cc2-c2ccccc2)cc1 | i | nt | nt | nt | i | i
Cc1nn(Cc2ccccc2)c(C)c1/C=N/NC(=O)c1ccccc1O | i | i | i | i | 36 | i
COc1ccc(CC(=O)O/N=C(\N)Cc2cccc3ccccc23)cc1OC | i | i | i | 31.6 | i | i
O=C(CSc1nc(-c2ccco2)cc(C(F)(F)F)n1)Nc1cccnc1 | i | i | i | i | 32 | i
CC1(C(=O)Nc2cccc3ncccc23)CCN1C(=O)Cc1ccc(-c2ccccc2)cc1 (centres undefined) | i | nt | nt | nt | i | i
CCCCC1(C)Nc2ccccc2-c2nc3ccccc3n21 (centres undefined) | + | i | i | i | i | i
CCOc1ccccc1NC(=O)CN1CCC(NC(=O)Nc2ccccc2)CC1 | i | i | i | i | i | i
CCOc1cc(/C=N/NC(=O)c2ccccc2OCc2ccc(F)cc2)ccc1O | i | i | i | nt | 41.1 | i
CC(C)(C)C1CCc2sc(C(=O)NNC(=O)CCl)cc2C1 (centres undefined) | i | nt | nt | 67 | i | i
CC(=O)c1ccc(N2CCCCCC2)c(F)c1 | i | i | i | i | 34 | i
COc1cc(C(=O)Nc2ccc(-c3nc4cc(C)ccc4o3)c(O)c2)cc(OC)c1OC | i | i | i | i | 34 | i
c1ccc2c(c1)NC1(CCCCCC1)n1c-2nc2ccccc21 | 160.7 | i | i | i | i | i
Cn1c(C(=O)N2CCc3ccccc3C2)cc2c(=O)n3ccccc3nc21 | 72.7 | i | i | i | i | i
COC(=O)c1cn(C)c2ccc(S(=O)(=O)N3CCCCC3)cc2c1=O | i | nt | nt | i | 40.5 | i
COc1cc(F)ccc1-c1cc(C(=O)NCc2ccc(F)cc2)[nH]n1 | i | nt | nt | nt | i | i
CCc1ccc(NC(=O)C2CCN(S(=O)(=O)c3c(C)noc3/C=C/N(C)C)CC2)cc1 | i | i | i | i | i | i
C=CCNc1nc2ccccc2nc1NS(=O)(=O)c1cccs1 | i | i | i | i | i | i
CCCNC(=O)C1(C)CCCN(C(=O)c2cccc(Cl)c2)C1 (centres undefined) | i | nt | nt | nt | i | i
C/C(=N\Nc1ccc(S(N)(=O)=O)cc1[N+](=O)[O-])c1ccco1 | i | i | i | i | 41 | i
CCOc1ccccc1N1CC(C(=O)NC2CCCCCC2)CC1=O (centres undefined) | i | i | i | nt | i | i
SMILES | Mtb FBA inh | UGM FP inh | Rv3671c inh | RecA intein inh | GDH-TPI inh | BH1578 lux ind
COc1ccc(C)cc1C(=O)CCC(=O)N1CCN(c2ccccc2F)CC1 | i | nt | nt | nt | i | i
Cc1c(N2C(=O)CSC2c2ccccc2)c(=O)n(-c2ccccc2)n1C (centres undefined) | i | i | i | i | i | i
CCO/C(C)=N/n1c2nc3ccccc3nc2c2c(=O)n(Cc3ccccc3Cl)c(C)nc21 | i | i | i | i | 33 | i
CC(=O)N1c2ccc(S(=O)(=O)NC(CC(=O)O)c3ccc(Br)cc3)cc2CC1C (centres undefined) | i | i | i | i | i | i
CN(C)CCCNC(=O)C[C@H]1C[C@H](C(=O)N2CCCCC2)[C@@]2(CCc3ccccc3)c3[nH]c4cc(-c5ccco5)ccc4c3CCN2C1=O | i | nt | nt | nt | i | i
N#Cc1c(Cl)nsc1NC(=O)c1ccccc1 | i | i | i | i | i | i

Bioassay records: PubChem BioAssay, several laboratories
